Reference: PubChem BioAssay AID624255 (Broad Institute, 2012)
Values joined by “and” are separate entries in the source; they are usually repeats but may differ in a detail not shown here. Identical values can stand only once. The campaign covered roughly 77,000 compounds. About 4,600 (6%) were called active. Inconclusive results (about 1%) are left out. The full list was thinned out, with actives kept by preference. A number with no mark means an inactive call.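 How the source made its calls: active means mean inhibition above about 93%, with at least 55% of replicates each passing it (limit read from the data, passing the limit was not always enough); inconclusive means only one of those two conditions holds; inactive means neither condition holds.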

Test: T. cruzi intracellular proliferation inhibitors, primary screen, cell-based, beta-gal Tulahuen parasites, NIH3T3 host, luminescence (AID 624255)
Conditions: T. cruzi beta-gal in NIH3T3, GalScreen luminescence, 90 h; at 8.34 µM; hits give high values

Compound | inhibition
C/C=C/c1ccc([C@H]2[C@@H](CNC(=O)NC(C)C)N(C(=O)C3CCC3)[C@H]2CO)cc1 | 7.28%
COc1cccc(C#Cc2cnc3c(c2)C(=O)N([C@@H](C)CO)C[C@H](C)[C@@H](CN(C)C(=O)C2CCC2)O3)c1 | 84.3%
C[C@H](O)C#Cc1ccc2c(c1)O[C@@H](CN(C)C(=O)C1CC1)[C@H](C)CN([C@H](C)CO)S2(=O)=O | -20.8%
CCS(=O)(=O)Nc1ccc2c(c1)C(=O)N(C)[C@H]1CC[C@H](CC(=O)Nc3ccccc3)O[C@@H]1CO2 | 49.6%
CCCNC(=O)C[C@@H]1CC[C@@H]2[C@H](COc3ccc(NC(=O)C4CCOCC4)cc3C(=O)N2C)O1 | 47.3%
C[C@H]1CN([C@@H](C)CO)C(=O)c2cc(C#Cc3ccc(F)cc3)cnc2O[C@@H]1CN(C)C(=O)Nc1ccc(F)cc1 | 25%
CN1CCN(C(=O)C[C@@H]2C[C@@H]3c4cc(NC(=O)c5ccc6c(c5)OCO6)ccc4O[C@@H]3[C@H](CO)O2)CC1 | 8.43%
C[C@@H]1CN([C@H](C)CO)C(=O)Cc2cc(N(C)C)ccc2O[C@H]1CN(C)S(C)(=O)=O | -46%
CCCC#Cc1ccc2c(c1)O[C@@H](CN(C)C(=O)CC)[C@H](C)CN([C@H](C)CO)S2(=O)=O | 68.6%
CNC(=O)C[C@@H]1CC[C@@H]2[C@H](COc3ccc(NC(=O)c4cccs4)cc3C(=O)N2C)O1 | 9.57%
CN1C(=O)c2cc(NC(=O)NC3CCCC3)ccc2OC[C@@H]2O[C@@H](CC(=O)O)CC[C@H]21 | -32.1%
C[C@H](O)C#Cc1ccc2c(c1)O[C@H](CN(C)C(=O)C1CC1)[C@@H](C)CN([C@H](C)CO)S2(=O)=O | 13.9%
C[C@H](CO)N1C[C@H](C)[C@H](CN(C)C(=O)CCC(F)(F)F)OCCCC[C@H](C)Oc2ccc(NS(C)(=O)=O)cc2C1=O | -3.61%
COCC(=O)N(C)C[C@H]1[C@@H](c2ccc(-c3cccnc3)cc2)[C@H](CO)N1C(C)=O | 84.3%
C[C@@H]1CN([C@H](C)CO)C(=O)c2cc(NC(=O)Nc3ccc(F)cc3)ccc2O[C@@H](C)CCCCO[C@H]1CN(C)Cc1ccc(Cl)c(Cl)c1 | 102% (active)
CO[C@H]1CN(C)C(=O)c2cc(NS(C)(=O)=O)ccc2OC[C@@H](C)N(C)C[C@@H]1C | 13.7%
C[C@@H]1CN([C@H](C)CO)S(=O)(=O)c2ccc(C#CCN(C)C)cc2O[C@H]1CN(C)C(=O)CC1CC1 | 92.5%
COc1ccc(-c2ccc3c(c2)[C@H]2[C@H](CCN2C(=O)c2ccc4c(c2)OCO4)[C@@H](CO)N3)cc1 | 13.9%
O=C(C[C@@H]1C[C@@H]2c3cc(NC(=O)c4ccc5c(c4)OCO5)ccc3O[C@@H]2[C@@H](CO)O1)NCc1ccc(Cl)cc1 | 97.9% (active)
COc1ccccc1S(=O)(=O)N1CC[C@@H]2[C@H]1c1cc(-c3ccccc3)ccc1N[C@@H]2CO | 71.9%
O=C(Nc1cc(F)ccc1F)N1CCCCN2[C@H](CO)[C@@H](c3ccc(-c4cncnc4)cc3)[C@H]2C1 | 106% (active)

Compound | inhibition
C[C@H](CO)N1C[C@H](C)[C@@H](CN(C)S(=O)(=O)c2cccs2)OCc2ccccc2-c2ccccc2C1=O | 24.1%
C[C@H](O)C#Cc1ccc([C@H]2[C@H]3CN(S(=O)(=O)Cc4ccccc4)CCCCN3[C@H]2CO)cc1 | 110% (active)
C[C@@H]1CN([C@H](C)CO)C(=O)c2cc(NC(=O)Nc3ccc4c(c3)OCO4)ccc2O[C@@H](C)CCCCO[C@@H]1CN(C)Cc1ccc2c(c1)OCO2 | 81.6%
CCNC(=O)C[C@H]1CC[C@@H]2[C@H](COC[C@H](O)CN2S(=O)(=O)c2ccc(Oc3ccccc3)cc2)O1 | 2.89%
CN1c2ccc(-c3ccccc3)cc2[C@@H]2[C@@H](CCN2C(=O)c2ccncc2)[C@@H]1CO | 103% (active)
C[C@@H]1CN([C@@H](C)CO)C(=O)c2cc(NC(=O)C3CCCCC3)ccc2O[C@@H](C)CCCCO[C@H]1CN(C)Cc1ccncc1 | 106% (active)
COCC#Cc1ccc([C@@H]2[C@@H](CO)N3CCCCN(C(=O)COC)C[C@@H]23)cc1 | 12.3%
COc1cccc(-c2ccc3c(c2)[C@H]2[C@H](CCN2C(=O)c2ccc(F)cc2)[C@@H](CO)N3)c1 | 32.4%
C[C@H](CO)N1C[C@H](C)[C@H](CN(C)Cc2ccncc2)Oc2cc(-c3cncnc3)ccc2S1(=O)=O | 16.7%
C[C@@H]1CCCCO[C@H](CN(C)Cc2ccccc2)[C@H](C)CN([C@@H](C)CO)C(=O)c2cc(NS(=O)(=O)c3ccccc3)ccc2O1 | 86%
C[C@@H]1CCCCO[C@H](CN(C)S(=O)(=O)c2ccc(F)cc2)[C@H](C)CN([C@@H](C)CO)C(=O)c2cc(NS(=O)(=O)c3ccccc3)ccc2O1 | 112% (active)
C[C@@H]1CCCCO[C@H](CN(C)CC2CCCCC2)[C@H](C)CN([C@H](C)CO)C(=O)c2cc(NC(=O)Nc3ccc(F)cc3)ccc2O1 | 71.7%
C[C@H]1CN([C@@H](C)CO)C(=O)CCCn2cc(nn2)CO[C@@H]1CN(C)S(=O)(=O)c1ccc(-c2ccccc2)cc1 | 3.26% and 11.9%
COc1ccc(C#Cc2cnc3c(c2)C(=O)N([C@H](C)CO)C[C@H](C)[C@@H](CN(C)C)O3)cc1 | 29.3%
CCCC#Cc1cnc2c(c1)C(=O)N([C@H](C)CO)C[C@H](C)[C@@H](CN(C)S(=O)(=O)c1ccccc1)O2 | 75.2%
C/C=C/c1ccc([C@H]2[C@@H](CO)N(C(=O)Cc3ccncc3)[C@@H]2CNC(C)=O)cc1 | 13.1%
CCC(=O)N(C)C[C@@H]1Oc2cc(C#CCN(C)C)ccc2S(=O)(=O)N([C@H](C)CO)C[C@H]1C | 101% (active)
O=C(C[C@@H]1CC[C@H]2[C@@H](COC[C@H](O)CN2S(=O)(=O)c2ccc(F)cc2)O1)N[C@H]1CCN(Cc2ccccc2)C1 | 67.7%
CC(=O)N(C)C[C@@H]1Oc2cc(-c3cccc(F)c3)ccc2S(=O)(=O)N([C@H](C)CO)C[C@H]1C | 31.3%
O=S(=O)(Cc1ccccc1)N1CCCCN2[C@@H](CO)[C@H](c3ccc(-c4ccccc4)cc3)[C@@H]2C1 | 110% (active)
O=C(C[C@@H]1C[C@H]2c3cc(NC(=O)C4CCC4)ccc3O[C@H]2[C@@H](CO)O1)NCc1ccc2c(c1)OCO2 | 106% (active)

Compound | inhibition
C[C@H]1CN([C@@H](C)CO)S(=O)(=O)c2ccc(C#CCN(C)C)cc2O[C@H]1CN(C)C(=O)c1ccccc1F | 36.4%
C[C@@H]1CN([C@@H](C)CO)C(=O)c2ccccc2-c2ccccc2CO[C@H]1CN(C)C(=O)Nc1ccccc1 | 24.6%
CNC[C@@H]1OCCCC[C@@H](C)Oc2ccc(NS(C)(=O)=O)cc2C(=O)N([C@H](C)CO)C[C@@H]1C | 4.76%
C[C@@H]1CCCCO[C@H](CN(C)Cc2ccccc2)[C@@H](C)CN([C@H](C)CO)C(=O)c2cc(NS(=O)(=O)c3ccc(Cl)cc3)ccc2O1 | -26.9%
CCC(=O)N(C)C[C@H]1Oc2ncc(-c3ccc(C#N)cc3)cc2C(=O)N([C@@H](C)CO)C[C@H]1C | 51.9%
CN1CCN(C(=O)C[C@H]2C[C@@H]3c4cc(NC(=O)Nc5ccc(C(F)(F)F)cc5)ccc4O[C@@H]3[C@H](CO)O2)CC1 | -59.1%
COc1ccc(S(=O)(=O)N2CCCCN3[C@H](C2)[C@H](c2ccc(C4=CCCC4)cc2)[C@@H]3CO)cc1 | 7.54%
C[C@@H]1CCCCO[C@H](CN(C)C(=O)c2ccccc2)[C@H](C)CN([C@H](C)CO)C(=O)c2cc(N(C)C)ccc2O1 | 91.3%
CCCNC(=O)c1cc2c(c(-c3cccc(-c4ccc(F)cc4)c3)n1)[C@@H](CCO)N([S@](=O)C(C)(C)C)C2 | 87.5%
N#C[C@@H]1[C@@H](c2ccc(C3=CCCCC3)cc2)[C@@H](CO)N1C(=O)c1cccc(F)c1 | 5.72%
C[C@@H]1CN([C@H](C)CO)C(=O)c2cc(C#Cc3ccccn3)cnc2O[C@H]1CN(C)Cc1ccccc1 | 120% (active)
COc1ccc(NC(=O)Nc2ccc3c(c2)C(=O)N([C@H](C)CO)C[C@H](C)[C@@H](CN(C)S(=O)(=O)c2ccc(OC)cc2)OCCCC[C@H](C)O3)cc1 | -12%
C[C@@H]1CN([C@H](C)CO)C(=O)Cc2cc(NC(=O)Nc3ccc(C(F)(F)F)cc3)ccc2O[C@H]1CN(C)Cc1ccc(-c2ccccc2)cc1 | 67.4%
Cc1ccccc1-c1ccc([C@@H]2[C@@H](CO)N3CCCCN(C(=O)Nc4cccc(F)c4)C[C@H]23)cc1 | 91.9%
COCC(=O)N1C[C@H](C)[C@@H](OC)CN(C)C(=O)c2cc(NC(=O)c3ccc(OC)cc3)ccc2OC[C@H]1C | 5.7%
CN(C)C(=O)c1ccc(-c2ccc3c(c2)[C@H]2[C@H](CCN2C(=O)c2ccc4c(c2)OCO4)[C@H](CO)N3)cc1 | 99.5% (active)
C[C@@H]1CCCCO[C@@H](CN(C)C(=O)Nc2cccc3ccccc23)[C@@H](C)CN([C@H](C)CO)C(=O)c2cc(NS(C)(=O)=O)ccc2O1 | -3.68%
O=C(Cc1ccccn1)NCC[C@H]1CC[C@@H](NS(=O)(=O)c2ccc(F)cc2)[C@H](CO)O1 | 13.9%
COc1ccc(-c2ccc3c(c2)[C@@H]2[C@@H](CCN2S(=O)(=O)c2ccccc2F)[C@H](CO)N3)cc1 | 36.8%
C[C@H]1CN([C@@H](C)CO)S(=O)(=O)c2ccc(C3=CCCC3)cc2O[C@@H]1CN(C)Cc1ccccc1 | 99.6% (active)
